# Measurements: the supplement of paper PMC11732987, “Enantioselective OTUD7B fragment discovery through chemoproteomics screening and high-throughput optimisation” (Communications Chemistry, 2025)
# Unmarked numbers belong to inactive results.
# Legend:
# Assay in all cases: log2 ratio of Biotin-Ahx-Ub-VS probe labelling (fragment/DMSO); higher = less target engagement (more negative = stronger competition), active = hit call of the paper (q ≤ 0.05, log2 ratio ≤ -1)
# Settings in all cases: compound concentration: 200 uM; treatment time: 3 h
# OTUD6B = biological target: T1, OTUD6B (UniProt Q8N6M0)
# T1 sequence (whole entry): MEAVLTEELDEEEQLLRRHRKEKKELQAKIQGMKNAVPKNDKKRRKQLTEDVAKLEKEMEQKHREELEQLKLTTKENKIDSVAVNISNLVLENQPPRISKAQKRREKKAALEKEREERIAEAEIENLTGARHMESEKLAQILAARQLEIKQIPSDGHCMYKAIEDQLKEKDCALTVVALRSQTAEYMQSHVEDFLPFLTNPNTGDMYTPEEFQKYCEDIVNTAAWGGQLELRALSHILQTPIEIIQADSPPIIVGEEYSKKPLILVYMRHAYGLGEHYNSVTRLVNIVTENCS
# Outline: (§1)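 Average log2 ratios of fragment over vehicle were obtained by unpaired t-test from global-median-normalised Spectronaut label-free quantities. Proteins with ≥2 unique peptides were included. HEK293T lysate (495 µg per sample) was treated in triplicate with fragment at 200 µM or vehicle for 3 h, then with Biotin-Ahx-Ub-VS at 0.5 µM final for 1 h, and labelled DUBs were NeutrAvidin-enriched and run by diaPASEF LC-MS/MS.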
# OTUD7B = biological target: T2, OTUD7B (UniProt Q6GQQ9)
# T2 sequence (whole entry): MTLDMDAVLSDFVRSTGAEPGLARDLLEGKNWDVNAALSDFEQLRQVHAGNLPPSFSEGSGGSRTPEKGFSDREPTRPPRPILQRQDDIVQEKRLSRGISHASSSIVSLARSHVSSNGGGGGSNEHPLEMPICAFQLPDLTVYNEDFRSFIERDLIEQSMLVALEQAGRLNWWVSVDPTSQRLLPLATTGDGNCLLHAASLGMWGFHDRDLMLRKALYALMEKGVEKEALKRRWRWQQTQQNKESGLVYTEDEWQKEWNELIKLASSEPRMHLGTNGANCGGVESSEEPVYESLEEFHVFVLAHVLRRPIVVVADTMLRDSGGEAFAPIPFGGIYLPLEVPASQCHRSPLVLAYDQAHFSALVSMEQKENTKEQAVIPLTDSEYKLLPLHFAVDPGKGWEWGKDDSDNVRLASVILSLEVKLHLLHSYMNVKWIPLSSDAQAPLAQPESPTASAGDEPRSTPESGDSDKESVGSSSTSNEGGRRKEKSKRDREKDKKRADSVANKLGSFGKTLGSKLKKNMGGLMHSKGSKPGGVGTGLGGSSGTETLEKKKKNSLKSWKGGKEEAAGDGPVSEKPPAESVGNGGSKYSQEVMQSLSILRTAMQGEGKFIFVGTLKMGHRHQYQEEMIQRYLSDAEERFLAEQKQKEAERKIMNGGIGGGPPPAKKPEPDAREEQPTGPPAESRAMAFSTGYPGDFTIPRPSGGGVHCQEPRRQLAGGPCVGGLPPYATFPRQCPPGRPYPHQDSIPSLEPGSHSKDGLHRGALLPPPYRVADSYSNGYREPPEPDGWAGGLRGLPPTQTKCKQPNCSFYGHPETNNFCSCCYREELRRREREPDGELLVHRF
# Outline: as §1
# PRPF8 = PRPF8 (UniProt Q6P2Q9)
# Outline: as §1
# PSMD7 = biological target: T3, PSMD7 (UniProt P51665)
# T3 sequence (whole entry): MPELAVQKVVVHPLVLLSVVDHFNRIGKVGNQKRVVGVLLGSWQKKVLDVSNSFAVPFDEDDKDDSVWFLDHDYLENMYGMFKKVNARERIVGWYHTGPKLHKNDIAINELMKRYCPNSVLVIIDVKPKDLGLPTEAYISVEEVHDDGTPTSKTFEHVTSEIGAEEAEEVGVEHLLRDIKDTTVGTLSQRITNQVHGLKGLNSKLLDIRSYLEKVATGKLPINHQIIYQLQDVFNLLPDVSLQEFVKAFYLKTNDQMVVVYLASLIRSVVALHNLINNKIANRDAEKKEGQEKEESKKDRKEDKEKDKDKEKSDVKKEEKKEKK
# Outline: as §1
# UCHL1 = UCHL1 (UniProt P09936)
# Outline: as §1
# UCHL3 = biological target: T4, UCHL3 (UniProt P15374)
# T4 sequence (whole entry): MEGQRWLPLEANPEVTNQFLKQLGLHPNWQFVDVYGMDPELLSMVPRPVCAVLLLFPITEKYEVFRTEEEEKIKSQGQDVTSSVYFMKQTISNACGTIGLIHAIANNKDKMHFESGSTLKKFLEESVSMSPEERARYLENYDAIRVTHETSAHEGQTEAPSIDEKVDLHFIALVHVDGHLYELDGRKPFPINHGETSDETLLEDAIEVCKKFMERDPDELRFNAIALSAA
# Outline: as §1
# UCHL5 = biological target: T5, UCHL5 (UniProt Q9Y5K5)
# T5 sequence (whole entry): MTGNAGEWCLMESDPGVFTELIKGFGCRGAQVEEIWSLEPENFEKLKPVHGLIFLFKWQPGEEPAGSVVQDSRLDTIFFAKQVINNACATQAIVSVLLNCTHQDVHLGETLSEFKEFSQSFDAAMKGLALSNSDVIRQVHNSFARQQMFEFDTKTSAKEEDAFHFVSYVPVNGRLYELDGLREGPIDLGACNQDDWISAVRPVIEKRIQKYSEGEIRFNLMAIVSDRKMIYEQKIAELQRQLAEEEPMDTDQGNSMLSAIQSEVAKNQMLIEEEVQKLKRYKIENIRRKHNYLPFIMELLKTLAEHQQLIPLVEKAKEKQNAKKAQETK
# Outline: as §1
# USP10 = USP10 (UniProt Q14694)
# Outline: as §1
# USP15 = biological target: T6, USP15 (UniProt Q9Y4E8)
# T6 sequence (whole entry): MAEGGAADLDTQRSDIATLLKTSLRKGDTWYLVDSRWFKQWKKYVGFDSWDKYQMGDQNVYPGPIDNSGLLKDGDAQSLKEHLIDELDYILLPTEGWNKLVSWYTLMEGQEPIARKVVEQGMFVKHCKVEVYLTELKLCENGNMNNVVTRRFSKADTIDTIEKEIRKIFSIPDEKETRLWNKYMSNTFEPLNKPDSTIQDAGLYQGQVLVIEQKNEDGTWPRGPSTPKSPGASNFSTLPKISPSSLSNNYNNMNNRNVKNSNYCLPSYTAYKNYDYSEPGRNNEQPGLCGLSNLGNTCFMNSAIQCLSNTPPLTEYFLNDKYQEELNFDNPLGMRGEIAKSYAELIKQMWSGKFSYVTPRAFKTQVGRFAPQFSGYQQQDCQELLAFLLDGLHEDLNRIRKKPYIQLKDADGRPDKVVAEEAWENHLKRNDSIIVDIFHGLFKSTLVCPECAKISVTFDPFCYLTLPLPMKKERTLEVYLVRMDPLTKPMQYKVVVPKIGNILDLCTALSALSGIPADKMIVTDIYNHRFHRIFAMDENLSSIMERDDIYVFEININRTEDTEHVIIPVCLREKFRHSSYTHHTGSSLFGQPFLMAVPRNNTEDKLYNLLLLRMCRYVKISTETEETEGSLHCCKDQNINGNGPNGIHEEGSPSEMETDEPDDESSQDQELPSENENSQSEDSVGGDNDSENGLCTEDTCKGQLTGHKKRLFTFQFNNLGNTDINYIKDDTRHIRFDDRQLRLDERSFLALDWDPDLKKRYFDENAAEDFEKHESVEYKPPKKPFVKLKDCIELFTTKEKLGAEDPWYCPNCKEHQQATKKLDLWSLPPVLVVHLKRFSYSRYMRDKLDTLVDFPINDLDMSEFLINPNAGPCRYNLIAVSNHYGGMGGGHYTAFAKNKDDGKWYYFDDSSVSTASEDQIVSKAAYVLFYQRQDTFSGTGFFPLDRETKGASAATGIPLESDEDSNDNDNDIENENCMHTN
# Outline: as §1
# USP16 = USP16 (UniProt Q9Y5T5)
# Outline: as §1
# Sequence of UCHL1 (P09936 whole entry, looked up): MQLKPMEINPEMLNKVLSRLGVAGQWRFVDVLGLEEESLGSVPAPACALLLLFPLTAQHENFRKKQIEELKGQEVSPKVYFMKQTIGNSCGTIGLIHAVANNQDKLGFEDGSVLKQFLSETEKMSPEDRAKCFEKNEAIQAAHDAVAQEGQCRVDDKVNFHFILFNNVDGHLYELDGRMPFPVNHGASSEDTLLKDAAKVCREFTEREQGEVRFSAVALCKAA
# Sequence of USP16 (Q9Y5T5 whole entry, looked up): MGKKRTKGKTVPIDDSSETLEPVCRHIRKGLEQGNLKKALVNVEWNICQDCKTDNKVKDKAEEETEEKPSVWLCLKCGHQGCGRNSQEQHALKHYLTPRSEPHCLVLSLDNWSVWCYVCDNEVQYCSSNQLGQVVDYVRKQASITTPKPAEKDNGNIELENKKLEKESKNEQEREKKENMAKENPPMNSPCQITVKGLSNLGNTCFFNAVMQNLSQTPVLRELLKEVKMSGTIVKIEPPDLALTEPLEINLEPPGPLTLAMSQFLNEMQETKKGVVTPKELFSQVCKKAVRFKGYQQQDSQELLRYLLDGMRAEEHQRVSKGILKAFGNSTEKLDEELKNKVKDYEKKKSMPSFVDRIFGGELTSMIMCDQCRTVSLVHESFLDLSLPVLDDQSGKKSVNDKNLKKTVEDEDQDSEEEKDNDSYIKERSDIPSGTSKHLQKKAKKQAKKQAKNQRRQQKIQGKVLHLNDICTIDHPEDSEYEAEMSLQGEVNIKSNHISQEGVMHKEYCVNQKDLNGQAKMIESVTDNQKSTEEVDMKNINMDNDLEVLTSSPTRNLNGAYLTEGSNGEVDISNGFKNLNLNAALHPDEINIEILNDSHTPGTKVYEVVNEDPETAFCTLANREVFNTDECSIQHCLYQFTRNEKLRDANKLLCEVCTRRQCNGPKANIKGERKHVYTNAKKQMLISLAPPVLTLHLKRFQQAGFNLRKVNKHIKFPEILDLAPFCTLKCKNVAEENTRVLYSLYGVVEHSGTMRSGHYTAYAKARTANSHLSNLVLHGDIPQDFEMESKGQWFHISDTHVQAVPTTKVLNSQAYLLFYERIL
# Sequence of USP10 (Q14694 whole entry): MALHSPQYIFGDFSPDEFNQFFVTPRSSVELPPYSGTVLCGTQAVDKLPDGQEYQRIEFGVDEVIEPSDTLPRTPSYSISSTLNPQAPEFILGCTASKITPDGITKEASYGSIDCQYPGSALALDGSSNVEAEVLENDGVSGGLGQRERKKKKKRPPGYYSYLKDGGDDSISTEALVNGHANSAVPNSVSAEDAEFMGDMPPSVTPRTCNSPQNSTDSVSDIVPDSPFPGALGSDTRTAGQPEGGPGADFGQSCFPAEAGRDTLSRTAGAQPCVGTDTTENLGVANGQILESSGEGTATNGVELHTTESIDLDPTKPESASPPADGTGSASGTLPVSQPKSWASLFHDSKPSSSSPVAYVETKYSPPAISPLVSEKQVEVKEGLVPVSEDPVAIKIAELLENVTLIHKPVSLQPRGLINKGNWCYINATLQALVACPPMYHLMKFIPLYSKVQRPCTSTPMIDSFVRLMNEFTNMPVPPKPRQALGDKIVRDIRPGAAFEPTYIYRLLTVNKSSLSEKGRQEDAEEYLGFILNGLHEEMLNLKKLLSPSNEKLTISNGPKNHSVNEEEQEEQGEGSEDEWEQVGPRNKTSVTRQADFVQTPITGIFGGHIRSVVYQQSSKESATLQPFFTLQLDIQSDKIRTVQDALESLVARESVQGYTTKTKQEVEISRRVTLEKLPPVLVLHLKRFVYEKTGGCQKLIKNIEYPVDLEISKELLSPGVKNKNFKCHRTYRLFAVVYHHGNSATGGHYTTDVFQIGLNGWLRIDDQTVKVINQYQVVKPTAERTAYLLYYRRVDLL
Structure (SMILES),log2 ratio of Biotin-Ahx-Ub-VS probe labelling (OTUD6B),log2 ratio of Biotin-Ahx-Ub-VS probe labelling (OTUD7B),log2 ratio of Biotin-Ahx-Ub-VS probe labelling (PRPF8),log2 ratio of Biotin-Ahx-Ub-VS probe labelling (PSMD7),log2 ratio of Biotin-Ahx-Ub-VS probe labelling (UCHL1),log2 ratio of Biotin-Ahx-Ub-VS probe labelling (UCHL3),log2 ratio of Biotin-Ahx-Ub-VS probe labelling (UCHL5),log2 ratio of Biotin-Ahx-Ub-VS probe labelling (USP10),log2 ratio of Biotin-Ahx-Ub-VS probe labelling (USP15),log2 ratio of Biotin-Ahx-Ub-VS probe labelling (USP16)
O=C(CCl)NCc1ccc(N2CCOCC2)c(F)c1,0.111,-0.497,-0.0572,0.0258,-1.41 (active),0.309,-0.0833,-0.131,-0.0773,-0.0789
COc1cccc(CN(C)C(=O)CCl)c1,-0.198,-0.364,-0.0045,-0.109,-1.22 (active),0.229,-0.0244,-0.22,-0.251,0.142
CCN(C(=O)CCl)C1CCCCC1,-0.00402,-0.011,-0.0683,0.00413,-0.999,0.576,0.0144,-0.185,-0.0855,0.0695
Cl.Cn1cnc2cc(CNC(=O)CCl)ccc21,-0.108,-0.399,0.126,-0.0706,-1.72 (active),0.249,0.000192,-0.194,-0.333,-0.459
O=C(CCl)N1CCOC2(CCC2)C1,0.01,-1.29 (active),-0.0922,-0.254,-1.53 (active),0.273,-0.0117,0.0764,0.059,0.246
Cl.O=C(CCl)NCCN1CCc2ccccc21,-0.983,-0.675,0.014,-0.0696,-2.25 (active),-0.556,-1.03 (active),-0.344,-0.991,-0.252
CC(c1ccccc1)N(C)C(=O)CCl (stereo not given),0.00154,-0.433,-0.049,0.0333,-0.925,0.257,-0.0435,-0.134,-0.334,-0.635
CC(NC(=O)CCl)c1cc2n(n1)CCCC2.Cl (stereo not given),-0.253,-1.77 (active),0.0583,0.0299,-2.03 (active),0.315,-0.121,-0.153,0.0201,-0.211
Cl.O=C(CCl)NCc1cc2c(nc1O)CCCC2,-0.123,-0.66,-0.141,-0.244,-1.64 (active),0.175,-0.407,-0.083,-0.148,-0.389
Cc1cc(Cl)ccc1NC(=O)CCl,-0.0452,-0.649,0.192,0.0336,-1.46 (active),0.0619,-0.109,-0.132,-0.218,-0.157
Cc1nc(CNC(=O)CCl)c2ccccn12.Cl,-0.000255,-0.458,-0.14,-0.132,-1.12 (active),-0.319,-0.224,-0.121,-0.398,-0.0983
O=C(CCl)Nc1ccc(F)cc1F,-0.161,-0.881,-0.105,-0.179,-1.47 (active),0.078,-0.242,-0.129,-0.34,0.0073
Cc1cnc2[nH]cc(CCNC(=O)CCl)c2c1,0.00839,-0.562,-0.0916,-0.297,-0.85,0.0619,-0.065,-0.0977,-0.336,0.0147
O=C(CCl)Nc1cc2c(cc1Cl)OCCCO2,-0.0697,-0.399,0.00677,-0.0387,-1.39 (active),-0.323,-0.0527,-0.157,-0.172,-0.508
